Out of some 310,000 compounds screened, about 14,000 (4.5%) showed an effect of 50% or more. Effects have a minus sign here. The sample as a whole holds a higher share of strong results than the screen did.
Molecular target: human ether-à-go-go-related gene (hERG) potassium channel (human, UniProt Q12809)
Test: primary screen, population patch clamp on CHO cells stably expressing hERG; higher = less effect of the substance
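Further: peak tail current of the secondary pulse compared with the same well before compound.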

Chain of human ether-à-go-go-related gene (hERG) potassium channel (Q12809 whole entry, looked up): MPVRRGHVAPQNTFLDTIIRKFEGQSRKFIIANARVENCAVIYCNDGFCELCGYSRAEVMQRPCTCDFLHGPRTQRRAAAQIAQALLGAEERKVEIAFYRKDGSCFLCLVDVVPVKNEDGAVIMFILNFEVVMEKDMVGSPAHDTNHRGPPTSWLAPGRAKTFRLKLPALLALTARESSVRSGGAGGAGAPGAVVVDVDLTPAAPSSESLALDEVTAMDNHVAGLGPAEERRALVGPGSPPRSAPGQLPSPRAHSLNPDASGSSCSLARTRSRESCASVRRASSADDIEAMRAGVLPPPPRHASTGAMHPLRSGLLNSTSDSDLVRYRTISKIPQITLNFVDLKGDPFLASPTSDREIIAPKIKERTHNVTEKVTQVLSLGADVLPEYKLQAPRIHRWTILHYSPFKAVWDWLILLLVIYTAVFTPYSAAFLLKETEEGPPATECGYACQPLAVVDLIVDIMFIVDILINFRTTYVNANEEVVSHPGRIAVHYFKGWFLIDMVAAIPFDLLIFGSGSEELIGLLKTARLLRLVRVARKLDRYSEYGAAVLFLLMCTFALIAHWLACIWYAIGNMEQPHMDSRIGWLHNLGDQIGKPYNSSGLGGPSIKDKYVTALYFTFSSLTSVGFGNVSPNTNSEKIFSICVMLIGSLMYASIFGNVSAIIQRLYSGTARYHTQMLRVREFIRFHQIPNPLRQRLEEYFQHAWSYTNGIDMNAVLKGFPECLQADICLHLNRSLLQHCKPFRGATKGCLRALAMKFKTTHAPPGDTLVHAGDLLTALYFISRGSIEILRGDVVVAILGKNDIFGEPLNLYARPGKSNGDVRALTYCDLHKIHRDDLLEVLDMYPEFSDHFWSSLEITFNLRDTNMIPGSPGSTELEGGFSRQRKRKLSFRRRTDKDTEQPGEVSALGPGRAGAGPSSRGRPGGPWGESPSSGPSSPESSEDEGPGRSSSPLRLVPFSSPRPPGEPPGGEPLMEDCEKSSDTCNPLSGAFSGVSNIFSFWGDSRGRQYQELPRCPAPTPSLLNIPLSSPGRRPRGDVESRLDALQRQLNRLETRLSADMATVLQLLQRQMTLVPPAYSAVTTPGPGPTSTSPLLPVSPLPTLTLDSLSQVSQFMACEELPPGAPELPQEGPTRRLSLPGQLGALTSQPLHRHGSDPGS

Compared with `COc1ccc(OC)c(S(=O)(=O)NC2CCN(Cc3ccccc3)CC2)c1`, `CCOC(=O)C1(CCc2ccccc2)CCN(Cc2ccc(NC(C)=O)cc2)CC1` is lower in “hERG current change (%, negative = inhibition) at 10uM” value: -4.92% for the first, -76.6% for the second.

Compared with `Nc1ccc(C(=O)N/N=C2\CCCc3c2[nH]c2ccccc32)cc1`, `O=C(Cc1cn(Cc2cccc(Cl)c2)c2ccccc12)N1CCCC1` is lower in “hERG current change (%, negative = inhibition) at 10uM” value: 16.2% for the first, -50% for the second.

Going from `COc1ccc(-n2nc(C(=O)NCC(=O)NCCCN3CCN(C)CC3)c3ccccc3c2=O)cc1OC` to `COc1ccccc1C(=O)NCC(=O)OCC(=O)c1cccc2ccccc12`, the “hERG current change (%, negative = inhibition) at 10uM” value falls from 18.9% to 4.06%.

First: Cc1ccccc1CN1C2=NCCCN2c2ccccc21.Cl
Second: Cc1ccccc1CN1C2=NCCN2c2ccccc21.Cl
The “hERG current change (%, negative = inhibition) at 10uM” value of the first is lower: -68% for the first, -53.7% for the second.

First: CS(=O)(=O)NCc1nnc(SCC(=O)NC2CCCCC2)n1-c1ccc(F)cc1
Second: COc1ccccc1CNC(=O)C1CCCN(S(C)(=O)=O)C1 (stereo not shown)
The “hERG current change (%, negative = inhibition) at 10uM” value of the first is higher: 11.6% for the first, 9.4% for the second.

Going from `COCCn1c(=N)c(S(=O)(=O)c2ccc(F)cc2)cc2c(=O)n3ccccc3nc21` to `COCCn1c(=N)c(S(=O)(=O)c2ccc(Br)cc2)cc2c(=O)n3ccccc3nc21`, the “hERG current change (%, negative = inhibition) at 10uM” value falls from -25.5% to -44.3%.

Going from `Cc1cc2ccccc2c(=O)n1CC(=O)NCc1ccco1` to `COCCn1c(=N)c(C(=O)NCc2ccco2)cc2c(=O)n3ccccc3nc21`, the “hERG current change (%, negative = inhibition) at 10uM” value falls from 13.8% to -78.1%.

Going from `CCn1cc(C(=O)NCc2ccco2)c2cc(OC)c(OC)cc2c1=O` to `CCn1cc(C(=O)NCc2ccco2)c(=O)c2ccc(C)nc21`, the “hERG current change (%, negative = inhibition) at 10uM” value rises from -20.9% to 16.9%.

First: COCCn1c(=N)c(C(=O)NCc2ccco2)cc2c(=O)n3cc(C)ccc3nc21
Second: Cc1ccc2nc3c(cc(C(=O)NCc4ccco4)c(=N)n3Cc3ccco3)c(=O)n2c1
The “hERG current change (%, negative = inhibition) at 10uM” value of the first is lower: -82.1% for the first, -77% for the second.

Going from `COCCn1cc(C(=O)NCc2ccco2)c2c3ccccc3n(C)c2c1=O` to `O=C(CCCn1c(=O)c2sccc2n(CC(=O)NCc2ccco2)c1=O)NCc1ccco1`, the “hERG current change (%, negative = inhibition) at 10uM” value rises from -20.6% to -6.69%.

First: COc1ccc2c(c1)CCc1c(C(=O)N3CCCC3)noc1-2
Second: O=C(O)C1CC=CCC1C(=O)Nc1cccc(C(=O)N2CCCCC2)c1 (stereo not shown)
The “hERG current change (%, negative = inhibition) at 10uM” value of the first is lower: -7.79% for the first, -5.25% for the second.

Compared with `CC(C)c1ccccc1NC(=O)COC(=O)Cc1c[nH]c2ccccc12`, `CN(CC(=O)Nc1ccccc1Cl)C(=O)COC(=O)Cc1ccc(F)cc1` is lower in “hERG current change (%, negative = inhibition) at 10uM” value: 7.28% for the first, 1.33% for the second.

Going from `C/C(=N\NC(=O)c1ccncc1)c1c(O)[nH]c(=O)[nH]c1=O` to `O=C(OCc1nc2ccsc2c(=O)[nH]1)c1ccccc1`, the “hERG current change (%, negative = inhibition) at 10uM” value rises from -1.22% to 0.869%.

Going from `[O-]/C(=C(\C(=S)Nc1ccc(SC(F)F)cc1)[n+]1ccccc1)c1cc(Cl)ccc1Cl` to `O=C(O)c1cn(Cc2ccccc2)c2ccc(Cl)cc2c1=O`, the “hERG current change (%, negative = inhibition) at 10uM” value falls from 1.83% to -76.3%.

Compared with `COc1ccc(-c2noc(CN(C(=O)c3c(-c4ccccc4Cl)noc3C)C(C)C)n2)cc1`, `COc1ccc(Cl)cc1NS(=O)(=O)c1cccc(C(=O)NCC(c2ccco2)N(C)C)c1` (stereo not shown) is lower in “hERG current change (%, negative = inhibition) at 10uM” value: 14.8% for the first, -2.01% for the second.

First: CN1C[C@H](C(=O)N[C@]2(C)O[C@@]3(O)[C@@H]4CCCN4C(=O)[C@H](Cc4ccccc4)N3C2=O)CC2c3cccc4[nH]cc(c34)C[C@H]21.O=C(O)C(O)C(O)C(=O)O (stereo partly shown)
Second: CC1CCCN(C(=O)Cc2cn(Cc3cccc(Cl)c3)c3ccccc23)C1 (stereo not shown)
The “hERG current change (%, negative = inhibition) at 10uM” value of the first is higher: 2.03% for the first, -5.42% for the second.

Compared with `CC(NC(=O)NNC(N)=S)(C(F)(F)F)C(F)(F)F`, `COc1ccccc1C(=O)NNC(=O)c1ccc(Br)o1` is higher in “hERG current change (%, negative = inhibition) at 10uM” value: 4.68% for the first, 14% for the second.

First: Cc1ccc2nc(N(CCCN(C)C)C(=O)c3ccc4c(c3)CCCC4)sc2c1.Cl
Second: CN(C)CCCN(C(=O)c1ccc2c(c1)CCCC2)c1nc2ccc(Cl)cc2s1.Cl
The “hERG current change (%, negative = inhibition) at 10uM” value of the first is lower: -71.5% for the first, -43.8% for the second.

First: CN(C)CCCN(C(=O)c1ccc2c(c1)CCCC2)c1nc2ccc(F)cc2s1.Cl
Second: CCOc1ccc2nc(N(CCCN(C)C)C(=O)c3ccc4c(c3)CCCC4)sc2c1.Cl
The “hERG current change (%, negative = inhibition) at 10uM” value of the first is lower: -66.9% for the first, -14.1% for the second.

First: CCN(CC)CCN(C(=O)c1ccc2c(c1)CCCC2)c1nc2ccc(C)cc2s1.Cl
Second: CCN(CC)CCN(C(=O)c1ccc2c(c1)CCCC2)c1nc2ccc(F)cc2s1.Cl
The “hERG current change (%, negative = inhibition) at 10uM” value of the first is higher: 10.1% for the first, -1.94% for the second.

First: CCN(CC)C(=O)C1CCC(C)(C(=O)O)C1(C)C (stereo not shown)
Second: CCOC(=O)C1(Cc2ccccc2C)CCCN(Cc2ccc(NC(C)=O)cc2)C1 (stereo not shown)
The “hERG current change (%, negative = inhibition) at 10uM” value of the first is lower: 3.91% for the first, 11.5% for the second.

First: O=S1(=O)CCO[C@H]2Cc3ccccc3[C@H]2N1Cc1cccc(Cl)c1
Second: O=C(O)Cc1cn(Cc2cccc(Cl)c2)c2ccccc12
The “hERG current change (%, negative = inhibition) at 10uM” value of the first is lower: -28.4% for the first, 12.6% for the second.

Compared with `Cc1nc(SCn2nnc3ccccc3c2=O)nc(C)c1C`, `Cc1ccc(Nc2nc(=O)c3cccnc3s2)c(Br)c1` is higher in “hERG current change (%, negative = inhibition) at 10uM” value: -12.3% for the first, 3.27% for the second.

Going from `Cc1ccc(OCCNC(=O)/C=C/c2ccccc2)cc1C` to `CC(=O)N(CN1C(=O)c2ccccc2C1=O)c1cccc(C)c1`, the “hERG current change (%, negative = inhibition) at 10uM” value rises from -8.32% to 4.43%.

Going from `Cc1cc(=O)n2nc(N3CCC(C(=O)NC(C)c4ccccc4)CC3)sc2n1` (stereo not shown) to `O=C(c1cn(Cc2ccccc2)c2ccccc12)C1CC1`, the “hERG current change (%, negative = inhibition) at 10uM” value rises from 5.85% to 7.67%.

Compared with `CCc1ccc(C(=O)COC(=O)CNC(=O)CNC(=O)Cc2ccccc2)cc1`, `CCc1ccc(C(=O)COC(=O)CNC(=O)Cc2ccccc2)cc1` is lower in “hERG current change (%, negative = inhibition) at 10uM” value: 9.36% for the first, 0.382% for the second.

First: CN(CC(=O)Nc1ccccc1Cl)C(=O)COC(=O)CNC(=O)c1ccc(Br)o1
Second: Cc1cccc(C(=O)NCC(=O)OCC(=O)N(C)CC(=O)Nc2ccccc2Cl)c1
The “hERG current change (%, negative = inhibition) at 10uM” value of the first is lower: -61.4% for the first, -40.5% for the second.

Going from `COc1ccccc1C(=O)COC(=O)CNC(=O)c1ccc(Br)o1` to `O=C(COC(=O)CNC(=O)c1ccc(Br)o1)Nc1ccccc1OC(F)F`, the “hERG current change (%, negative = inhibition) at 10uM” value falls from -50.7% to -51.6%.

Going from `CCc1ccc(C(=O)COC(=O)CNC(=O)COc2ccccc2)cc1` to `CCc1ccc(C(=O)COC(=O)CNC(=O)c2ccco2)cc1`, the “hERG current change (%, negative = inhibition) at 10uM” value rises from -57.4% to -18.2%.

Going from `CCc1ccc(C(=O)COC(=O)CNC(=O)c2ccc(Br)o2)cc1` to `Cc1ccc(C(=O)COC(=O)CNC(=O)c2ccc(Br)o2)cc1[N+](=O)[O-]`, the “hERG current change (%, negative = inhibition) at 10uM” value rises from -64% to 4.86%.

Going from `Clc1ccc(-n2ncc3c(NCc4ccccn4)ncnc32)cc1` to `c1ccc(-n2nnnc2Cc2nnnn2-c2ccccc2)cc1`, the “hERG current change (%, negative = inhibition) at 10uM” value rises from 4.15% to 50.3%.

Going from `COc1ccccc1NS(=O)(=O)c1ccc(C)c(C(=O)NCC2(N(C)C)CCCCC2)c1` to `O=C(Cc1cn(Cc2cccc(Cl)c2)c2ccccc12)N1CCCCCC1`, the “hERG current change (%, negative = inhibition) at 10uM” value rises from -42.9% to -4.89%.

Compared with `O=C(NCCCN1CCOCC1)c1ccc2c(c1)N(Cc1cccc(Cl)c1)C(=O)CS2`, `CCCCCn1cc(C(=O)C(=O)N2CCOCC2)c2ccccc21` is lower in “hERG current change (%, negative = inhibition) at 10uM” value: -16.7% for the first, -26.3% for the second.

Compared with `CC1Cc2ccccc2N1C(=O)c1ccc(Br)o1` (stereo not shown), `CC1Cc2ccccc2N1C(=O)COC(=O)c1ccc(Br)o1` (stereo not shown) is higher in “hERG current change (%, negative = inhibition) at 10uM” value: -13.1% for the first, 8.05% for the second.

First: O=C(COC(=O)CNC(=O)c1ccco1)Nc1ccccc1OC(F)F
Second: O=C(Nc1ccccc1OC(F)F)c1ccc(Br)o1
The “hERG current change (%, negative = inhibition) at 10uM” value of the first is higher: 11.6% for the first, -20.9% for the second.

Compared with `CC1Cc2ccccc2N1C(=O)COC(=O)CNC(=O)c1ccc(Br)o1` (stereo not shown), `CCOC(=O)C1(CCOc2ccccc2)CCN(Cc2ccc(NC(C)=O)cc2)CC1` is lower in “hERG current change (%, negative = inhibition) at 10uM” value: -60.2% for the first, -79.3% for the second.

Compared with `Cc1ccc2nc(-c3ccccc3)cc(C(=O)N(C)CC(=O)Nc3ccccc3Br)c2c1`, `O=C(COc1ccccc1)c1cn(Cc2ccccc2)c2ccccc12` is higher in “hERG current change (%, negative = inhibition) at 10uM” value: -11% for the first, 7.62% for the second.

Going from `O=C(Nc1ccccc1OC(F)F)c1cc2c(s1)CCC2` to `CC(C)Oc1cccc(C(=O)C2CCCN(S(=O)(=O)C(C)C)C2)c1` (stereo not shown), the “hERG current change (%, negative = inhibition) at 10uM” value falls from -16.4% to -21.7%.

First: C=CCNC(=S)/N=c1/ccccn1C
Second: CCCCCCn1cc(C(=O)O)c(=O)c2ccccc21
The “hERG current change (%, negative = inhibition) at 10uM” value of the first is higher: -5.42% for the first, -75.8% for the second.

Going from `CN(Cc1cnccn1)Cc1nc(Cc2ccccc2F)no1` to `Cn1c(Br)nc2c1c(=O)n(CC(O)COc1ccccc1)c(=O)n2C` (stereo not shown), the “hERG current change (%, negative = inhibition) at 10uM” value falls from -0.154% to -1.54%.

First: COCCC(=O)N1CCC(Oc2ccc(C(=O)N(C)C(C)c3ccon3)cc2)CC1 (stereo not shown)
Second: COc1ccc(C2=NN(C(=O)CSc3nnnn3C)C(c3ccco3)C2)cc1 (stereo not shown)
The “hERG current change (%, negative = inhibition) at 10uM” value of the first is higher: 13.1% for the first, 3.05% for the second.

First: CN(C)CCOC(=O)c1cn(Cc2ccccc2)c2ccccc12.Cl
Second: Cn1cc(-c2ccccc2C(=O)O)c(=O)c2cc(Cl)ccc21
The “hERG current change (%, negative = inhibition) at 10uM” value of the first is lower: -59.1% for the first, 20.9% for the second.

In the case of `CCCCCCn1cc(C(=O)O)c(=O)c2cc(F)c(N3CCCCC3)cc21`, the “hERG current change (%, negative = inhibition) at 10uM” value is reported as 5.7%.

Reference: paper PMC4336329 (PLoS ONE, 2015)
